Measured values: PubChem BioAssay AID1159580 (chemical genetic matrix, 2015)
Values joined by “and” are separate entries in the source; they are usually repeats but may differ in a detail not shown here. Equal entries are not always repeated. Hit rate of the full screen: of about 5,500 compounds, about 2,000 (36%) were called active. Not shown: some 18% with an inconclusive outcome. No stated cut-off is given here; in the data, active means normalized growth mostly below about 0.91 (no sharp cut-off); inconclusive means no clear call, values can overlap the other calls; inactive means mostly above about 0.92. The list shows a part of the results.

Test: chemical genetic growth profiling, strain panel (AID 1159580);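 further: tested at 20 µM; growth read once vehicle control cultures reached saturation at 30 °C; 1 = growth at the plate median or of vehicle wells; lower values mean less growth of the strain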
Conditions: S. cerevisiae deletion strains, growth OD

Measured: normalized growth

CCc1cccc2c3c([nH]c12)C(CC)(CC(=O)O)OCC3 (stereo not given)
inactive: locus YAL013W, strain DEP1, hits give low values 1.01 and 1.02 | locus YAL021C, strain ccr4, hits give low values 1.01 | locus YAL026C, strain drs2, hits give low values 0.983 | locus YAL030W, strain snc1, hits give low values 1 | locus YAL040C, strain CLN3, hits give low values 0.976 | locus YBL061C, strain skt5, hits give low values 0.979 | locus YBR009C, strain hhf1, hits give low values 1 | locus YBR021W, strain FUR4, hits give low values 1.01 | locus YBR023C, strain chs3, hits give low values 0.968 | locus YBR171W, strain sec66, hits give low values 0.959 | locus YBR229C, strain ROT2, hits give low values 1.01 | locus YBR231C, strain swc5, hits give low values 0.989 | locus YBR279W, strain paf1, hits give low values 0.987 | locus YCL011C, strain gbp2, hits give low values 1 | locus YCL016C, strain dcc1, hits give low values 1 | locus YCL029C, strain bik1, hits give low values 1.01 | locus YCL061C, strain MRC1 (second series), hits give low values 0.995 | locus YCL069W, strain vba3, hits give low values 0.976 | locus YCR088W, strain abp1, hits give low values 0.983 | locus YDL005C, strain med2, hits give low values 0.971 | locus YDL035C, strain GPR1, hits give low values 1 | locus YDL040C, strain nat1, hits give low values 0.976 | locus YDL074C, strain BRE1, hits give low values 1.02 | locus YDL101C, strain DUN1, hits give low values 1.02 | locus YDL134C, strain PPH21, hits give low values 1.01 | locus YDL185W, strain tfp1, hits give low values 1.01 | locus YDL192W, strain arf1, hits give low values 1.01 | locus YDR001C, strain nth1, hits give low values 0.966 | locus YDR069C, strain doa4, hits give low values 0.976 | locus YDR101C, strain arx1, hits give low values 1 | locus YDR137W, strain rgp1, hits give low values 0.964 | locus YDR150W, strain NUM1, hits give low values 1 and 0.999 | locus YDR159W, strain sac3, hits give low values 0.976 | locus YDR162C, strain NBP2, hits give low values 1.01 | locus YDR195W, strain ref2 0.896 | locus YDR297W, strain sur2, hits give low values 0.985 | locus YDR318W, strain mcm21, hits give low values 1.02 | locus YDR334W, strain swr1, hits give low values 0.951 | locus YDR335W, strain msn5, hits give low values 0.968 | locus YDR363W, strain ESC2, hits give low values 1.05 | locus YDR388W, hits give low values 1.01 | locus YDR392W, strain spt3, hits give low values 1.03 | locus YDR502C, strain sam2, hits give low values 0.986 | locus YEL003W, strain gim4, hits give low values 0.964 | locus YEL037C, strain rad23, hits give low values 0.968 | locus YEL061C, strain CIN8 (second series), hits give low values 0.965 | locus YEL061C, strain CIN8, hits give low values 1 | locus YER002W, strain NOP16, hits give low values 0.979 | locus YER015W, strain faa2, hits give low values 0.973 | locus YER016W, strain bim1, hits give low values 0.984 | locus YER110C, hits give low values 1 | locus YER111C, strain swi4, hits give low values 0.968 | locus YER155C, strain BEM2 (second series), hits give low values 0.979 | locus YER155C, strain BEM2, hits give low values 1.01 | locus YER167W, strain BCK2, hits give low values 1.01 | locus YFR010W, strain ubp6, hits give low values 0.984 | locus YGL078C, strain dbp3, hits give low values 0.99 | locus YGL086W, strain mad1, hits give low values 1.01 | locus YGL167C, strain pmr1, hits give low values 0.957 | locus YGL173C, strain kem1, hits give low values 0.993 | locus YGL227W, strain vid30, hits give low values 0.987 | locus YGL240W, strain doc1, hits give low values 0.982 | locus YGL248W, strain PDE1, hits give low values 1.01 | locus YGL253W, strain hxk2, hits give low values 0.98 | locus YGR078C, strain PAC10, hits give low values 1.02 | locus YGR135W, strain pre9, hits give low values 1 | locus YGR229C, strain SMI1, hits give low values 0.995 | locus YGR252W, strain gcn5, hits give low values 1 | locus YHR013C, strain ard1, hits give low values 0.985 | locus YHR027C, strain rpn1, hits give low values 0.997 | locus YHR030C, strain SLT2, hits give low values 1.01 and 0.971 | locus YHR079C, strain IRE1 (second series), hits give low values 1.01 | locus YHR079C, strain IRE1, hits give low values 0.965 | locus YHR094C, strain hxt1, hits give low values 1.01 | locus YHR129C, strain ARP1, hits give low values 1.01 | locus YHR142W, strain chs7, hits give low values 0.986 | locus YHR200W, strain rpn10, hits give low values 1 | locus YIL066C, strain RNR3, hits give low values 1.01 | locus YIL073C, strain SPO22, hits give low values 1.02 | locus YIL125W, strain kgd1, hits give low values 0.992 | locus YIR030C, strain dcg1, hits give low values 0.997 | locus YJL092W, strain hpr5, hits give low values 0.982 | locus YJL095W, strain BCK1 (second series), hits give low values 0.987 | locus YJL095W, strain BCK1, hits give low values 1.05 and 0.971 | locus YJL115W, strain asf1, hits give low values 0.98 | locus YJL129C, strain trk1, hits give low values 0.934 | locus YJL134W, strain LCB3, hits give low values 1.01 | locus YJL154C, strain vps35, hits give low values 0.981 | locus YJL164C, strain tpk1, hits give low values 1.01 | locus YJL166W, strain qcr8, hits give low values 0.984 | locus YJL168C, strain set2, hits give low values 1 | locus YJL187C, strain SWE1 (second series), hits give low values 1.03 | locus YJR043C, strain POL32, hits give low values 1.01 | locus YJR066W, strain TOR1, hits give low values 0.916 | locus YJR075W, strain HOC1, hits give low values 1.02
